Calls of active or inactive are those of the source. The calls were made as follows: active = hit-call score of the fitted dose curve at least 0.9, where 1 is the maximum; inactive = score below 0.9.
Tests used:
Conditions in all cases: mRNA level, 48 h; actives raise or lower the signal
[1] = read-out: Potassium channel subfamily K member 1 (KCNK1), KCNK1 (gene 3775); assay: LTEA_HepaRG_KCNK1: Life Technologies and Expression Analysis (LTEA) Assay for Potassium channel subfamily K member 1 (KCNK1) using HepaRG (AID 2283511)
How it was run: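 Differentiated HepaRG cells, 48 h exposure in serum-free induction medium with 0.5% DMSO; 8 concentrations, half-log from 100 uM, duplicate. KCNK1 mRNA by qRT-PCR, normalized to ACTB, GAPDH, POLR2A; bidirectional fit vs DMSO.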

[2] = read-out: Keratin 19 (KRT19), KRT19 (gene 3880); assay: LTEA_HepaRG_KRT19: Life Technologies and Expression Analysis (LTEA) Assay for Keratin 19 (KRT19) using HepaRG (AID 2283512)
How it was run: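 Differentiated human HepaRG cells, plated 48 h, were exposed in duplicate for 48 h in serum-free induction medium to eight half-log concentrations up to 100 uM in 0.5% DMSO. KRT19 mRNA was quantified by qRT-PCR, normalized to ACTB, GAPDH and POLR2A, and fitted bidirectionally versus DMSO.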

[3] = read-out: JUN Transcription Factor, JUN (gene 3725); assay: LTEA_HepaRG_JUN: Life Technologies and Expression Analysis (LTEA) Assay for JUN Transcription Factor using HepaRG (AID 2283513)
How it was run: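 Cells plated 48 h, medium switched to serum-free induction medium, then dosed 48 h (100 uM top, half-log dilutions, 0.5% DMSO). RNA isolated; JUN measured by qRT-PCR against three housekeeping genes; gain or loss fitted relative to DMSO.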

[4] = read-out: Lipase C (LIPC), LIPC (gene 3990); assay: LTEA_HepaRG_LIPC: Life Technologies and Expression Analysis (LTEA) Assay for Lipase C (LIPC) using HepaRG (AID 2283514)
How it was run: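 HepaRG cells, 48 h after plating, treated in duplicate for 48 h in serum-free induction medium over 8 half-log concentrations from 100 uM, 0.5% DMSO. LIPC mRNA by TaqMan qRT-PCR normalized to ACTB/GAPDH/POLR2A; bidirectional fit versus DMSO.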

[5] = read-out: Lipoprotein lipase (LPL), LPL (gene 4023); assay: LTEA_HepaRG_LPL: Life Technologies and Expression Analysis (LTEA) Assay for Lipoprotein lipase (LPL) using HepaRG (AID 2283515)
How it was run: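 Differentiated HepaRG cells, plated 48 h, then exposed 48 h in serum-free induction medium to 8 concentrations (top 100 uM, half-log steps) in 0.5% DMSO, duplicate. LPL mRNA measured by qRT-PCR, normalized to ACTB, GAPDH and POLR2A.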

[6] = read-out: MicroRNA 122 (MIR122), gene 406906; assay: LTEA_HepaRG_MIR122: Life Technologies and Expression Analysis (LTEA) Assay for MicroRNA 122 (MIR122) using HepaRG (AID 2283516); also: the transcript read is the microRNA miR-122
How it was run: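 HepaRG plated 48 h, switched to serum-free induction medium, then treated in duplicate for 48 h (100 uM top, half-log steps, 0.5% DMSO vehicle). RNA isolated, qRT-PCR performed, concentration-response fitted both directions relative to DMSO.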

[7] = read-out: matrix metalloproteinase-10 (MMP10), MMP10 (gene 4319); assay: LTEA_HepaRG_MMP10: Life Technologies and Expression Analysis (LTEA) Assay for matrix metalloproteinase-10 (MMP10) using HepaRG (AID 2283517)
How it was run: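 Differentiated HepaRG cells in serum-free induction medium exposed 48 h in duplicate to 8-point half-log series up to 100 uM in 0.5% DMSO. mRNA quantified by qRT-PCR, normalised to ACTB, GAPDH, POLR2A; bidirectional fit versus DMSO.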

[8] = read-out: MYC, MYC (gene 4609); assay: LTEA_HepaRG_MYC: Life Technologies and Expression Analysis (LTEA) Assay for MYC using HepaRG (AID 2283518)
How it was run: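 Differentiated human HepaRG cells, plated 48 h then switched to serum-free induction medium, were exposed in duplicate for 48 h to 8-point half-log series up to 100 uM in 0.5% DMSO. MYC mRNA measured by qRT-PCR, normalized to ACTB/GAPDH/POLR2A.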

[9] = read-out: matrix metalloproteinase-3 (MMP3), MMP3 (gene 4314); assay: LTEA_HepaRG_MMP3: Life Technologies and Expression Analysis (LTEA) Assay for matrix metalloproteinase-3 (MMP3) using HepaRG (AID 2283519)
How it was run: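 HepaRG cells (~100,000/well) in serum-free induction medium were dosed in duplicate for 48 h with an 8-point half-log series from 100 uM, 0.5% DMSO. MMP3 mRNA was quantified by Fluidigm TaqMan qRT-PCR, normalized to three housekeeping genes.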

[10] = read-out: Paternally Expressed 10 (PEG10), PEG10 (gene 23089); assay: LTEA_HepaRG_PEG10: Life Technologies and Expression Analysis (LTEA) Assay for Paternally Expressed 10 (PEG10) using HepaRG (AID 2283520)
How it was run: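 HepaRG, 48 h post-plating → serum-free induction medium → 48 h chemical exposure (duplicate, 8-pt, max 100 uM, half-log, 0.5% DMSO) → lysis in RLT → TaqMan qRT-PCR for PEG10, ACTB/GAPDH/POLR2A normalisation.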

[11] = read-out: Nuclear factor NF-kappa-B p105 subunit (Homo sapiens) (UniProt P19838); assay: LTEA_HepaRG_NFKB1: Life Technologies and Expression Analysis (LTEA) Assay for Nuclear Factor Kappa B Subunit 1 (NFKB1) using HepaRG (AID 2283521)
How it was run: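 Differentiated human HepaRG cells in serum-free induction medium with 0.5% DMSO were exposed for 48 h to eight half-log concentrations, top 100 uM, in duplicate. NFKB1 mRNA measured by Fluidigm TaqMan qRT-PCR, normalised to ACTB, GAPDH and POLR2A; bidirectional fit versus DMSO.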

[12] = read-out: Protein phosphatase 2A (PPP2R4), PTPA (gene 5524); assay: LTEA_HepaRG_PPP2R4: Life Technologies and Expression Analysis (LTEA) Assay for Protein phosphatase 2A (PPP2R4) using HepaRG (AID 2283522)
How it was run: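 Readout is PPP2R4 transcript level by microfluidic qRT-PCR after 48 h chemical treatment of human HepaRG liver cells. Concentrations spanned 100 uM downward in half-log steps; gain or loss of signal was fitted relative to DMSO.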

[13] = read-out: solute carrier (SLC22A1), SLC22A1 (gene 6580); assay: LTEA_HepaRG_SLC22A1: Life Technologies and Expression Analysis (LTEA) Assay for solute carrier (SLC22A1) using HepaRG (AID 2283524)
How it was run: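 Differentiated human HepaRG cells in serum-free induction medium, exposed 48 h in duplicate to 8-point half-log series from 100 µM top in 0.5% DMSO. SLC22A1 mRNA by TaqMan qRT-PCR normalized to ACTB, GAPDH, POLR2A; bidirectional fit versus DMSO.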

[14] = read-out: Pyruvate Dehydrogenase Kinase 4 (PDK4), PDK4 (gene 5166); assay: LTEA_HepaRG_PDK4: Life Technologies and Expression Analysis (LTEA) Assay for Pyruvate Dehydrogenase Kinase 4 (PDK4) using HepaRG (AID 2283525)
How it was run: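 HepaRG cells plated 48 h, then switched to serum-free induction medium and exposed in duplicate for 48 h to 8 half-log concentrations from 100 uM in 0.5% DMSO. PDK4 mRNA measured by qRT-PCR, normalized to ACTB, GAPDH and POLR2A; bidirectional fit versus DMSO.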

[15] = read-out: NAD(P)H dehydrogenase [quinone] 1 (NQO1), NQO1 (gene 1728); assay: LTEA_HepaRG_NQO1: Life Technologies and Expression Analysis (LTEA) Assay for NAD(P)H dehydrogenase [quinone] 1 (NQO1) using HepaRG (AID 2283526)
How it was run: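 HepaRG, 48 h post-plating → serum-free induction medium → test chemical 48 h (duplicate, 100 uM top, half-log x8, 0.5% DMSO) → RNA isolation → qRT-PCR, ACTB/GAPDH/POLR2A normalization; bidirectional curve fit vs DMSO baseline.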

[16] = read-out: succinate dehydrogenase complex iron sulfur subunit B (SDHB), SDHB (gene 6390); assay: LTEA_HepaRG_SDHB: Life Technologies and Expression Analysis (LTEA) Assay for succinate dehydrogenase complex iron sulfur subunit B (SDHB) using HepaRG (AID 2283528)
How it was run: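 HepaRG cells (~100,000/well, plated 48 h) exposed in duplicate for 48 h in serum-free induction medium to 8-point half-log series from 100 uM in 0.5% DMSO; mRNA by qRT-PCR normalised to ACTB, GAPDH, POLR2A; bidirectional fit versus DMSO.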

[17] = read-out: Signal transducer and activator of transcription 3 (Homo sapiens) (UniProt P40763); assay: LTEA_HepaRG_STAT3: Life Technologies and Expression Analysis (LTEA) Assay for Signal transducer and activator of transcription (STAT3) using HepaRG (AID 2283529)
How it was run: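 Differentiated HepaRG cells, serum-free induction medium, dosed 48 h in duplicate, 8 half-log concentrations from 100 uM in 0.5% DMSO. STAT3 mRNA by qRT-PCR, normalised to ACTB, GAPDH, POLR2A; bidirectional fit versus DMSO.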

[18] = read-out: solute carrier (SLCO1B1), SLCO1B1 (gene 10599); assay: LTEA_HepaRG_SLCO1B1: Life Technologies and Expression Analysis (LTEA) Assay for solute carrier (SLCO1B1) using HepaRG (AID 2283530)
How it was run: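 Differentiated human HepaRG cells, plated 48 h, switched to serum-free induction medium and exposed in duplicate for 48 h to 8 half-log concentrations (top 100 uM) in 0.5% DMSO. SLCO1B1 mRNA by TaqMan qRT-PCR, normalized to ACTB/GAPDH/POLR2A.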

[19] = read-out: Phosphatase and tensin (PTEN), PTEN (gene 5728); assay: LTEA_HepaRG_PTEN: Life Technologies and Expression Analysis (LTEA) Assay for Phosphatase and tensin (PTEN) using HepaRG (AID 2283523)
How it was run: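 HepaRG cells, 48 h after plating, exposed in duplicate for 48 h in serum-free induction medium to 8 half-log concentrations up to 100 uM (0.5% DMSO). PTEN mRNA by qRT-PCR, normalized to ACTB, GAPDH, POLR2A; bidirectional fit versus DMSO.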

[20] = read-out: Nuclear factor erythroid 2-related factor 2 (Homo sapiens) (UniProt Q16236); assay: LTEA_HepaRG_NFE2L2: Life Technologies and Expression Analysis (LTEA) Assay for Nuclear factor erythroid 2-related factor 2 (NFE2L2) Transcription Factor using HepaRG (AID 2283527)
How it was run: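 Differentiated human HepaRG cells, serum-free induction medium, exposed 48 h in duplicate to eight half-log concentrations up to 100 uM in 0.5% DMSO. NFE2L2 mRNA by Fluidigm TaqMan qRT-PCR, normalised to ACTB, GAPDH, POLR2A; bidirectional change versus DMSO.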

Measured: AC50

Sequence of Nuclear factor erythroid 2-related factor 2 (Homo sapiens) (Q16236 whole entry, looked up): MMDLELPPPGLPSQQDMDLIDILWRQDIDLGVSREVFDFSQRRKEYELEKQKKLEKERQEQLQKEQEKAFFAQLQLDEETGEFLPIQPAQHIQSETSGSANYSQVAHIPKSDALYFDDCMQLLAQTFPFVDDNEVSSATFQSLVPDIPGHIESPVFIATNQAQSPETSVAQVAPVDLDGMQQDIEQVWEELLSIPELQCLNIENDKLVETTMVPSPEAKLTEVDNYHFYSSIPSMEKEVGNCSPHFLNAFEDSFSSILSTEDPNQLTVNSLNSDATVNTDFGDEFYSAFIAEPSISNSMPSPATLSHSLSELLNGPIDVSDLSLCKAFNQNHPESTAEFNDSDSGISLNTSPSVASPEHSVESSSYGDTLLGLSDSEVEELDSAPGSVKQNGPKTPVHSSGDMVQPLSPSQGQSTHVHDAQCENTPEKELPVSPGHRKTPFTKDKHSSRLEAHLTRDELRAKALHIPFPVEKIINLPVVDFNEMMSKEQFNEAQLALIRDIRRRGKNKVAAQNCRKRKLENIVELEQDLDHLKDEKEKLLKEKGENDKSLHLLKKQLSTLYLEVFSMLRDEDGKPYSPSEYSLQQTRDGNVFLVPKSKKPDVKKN
Sequence of Signal transducer and activator of transcription 3 (Homo sapiens) (P40763 whole entry, looked up): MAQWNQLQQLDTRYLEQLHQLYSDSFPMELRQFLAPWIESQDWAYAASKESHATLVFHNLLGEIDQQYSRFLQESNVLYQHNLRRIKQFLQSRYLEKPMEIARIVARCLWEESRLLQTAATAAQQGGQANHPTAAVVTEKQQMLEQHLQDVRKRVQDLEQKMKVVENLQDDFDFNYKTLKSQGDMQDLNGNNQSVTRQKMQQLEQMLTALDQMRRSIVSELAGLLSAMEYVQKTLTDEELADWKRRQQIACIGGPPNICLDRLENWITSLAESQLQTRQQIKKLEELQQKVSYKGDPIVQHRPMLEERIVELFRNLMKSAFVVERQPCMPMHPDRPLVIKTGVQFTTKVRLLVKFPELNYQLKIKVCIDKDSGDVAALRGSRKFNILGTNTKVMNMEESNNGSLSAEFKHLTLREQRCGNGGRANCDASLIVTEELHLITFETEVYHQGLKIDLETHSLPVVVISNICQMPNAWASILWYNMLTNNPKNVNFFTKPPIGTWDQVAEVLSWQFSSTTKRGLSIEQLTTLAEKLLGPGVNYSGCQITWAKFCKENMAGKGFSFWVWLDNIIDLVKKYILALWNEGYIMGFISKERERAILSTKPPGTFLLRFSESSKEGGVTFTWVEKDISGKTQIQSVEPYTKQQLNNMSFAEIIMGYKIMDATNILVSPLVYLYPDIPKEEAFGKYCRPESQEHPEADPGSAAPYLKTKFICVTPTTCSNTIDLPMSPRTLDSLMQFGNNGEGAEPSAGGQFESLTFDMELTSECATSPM
Sequence of Nuclear factor NF-kappa-B p105 subunit (Homo sapiens) (P19838 whole entry, looked up): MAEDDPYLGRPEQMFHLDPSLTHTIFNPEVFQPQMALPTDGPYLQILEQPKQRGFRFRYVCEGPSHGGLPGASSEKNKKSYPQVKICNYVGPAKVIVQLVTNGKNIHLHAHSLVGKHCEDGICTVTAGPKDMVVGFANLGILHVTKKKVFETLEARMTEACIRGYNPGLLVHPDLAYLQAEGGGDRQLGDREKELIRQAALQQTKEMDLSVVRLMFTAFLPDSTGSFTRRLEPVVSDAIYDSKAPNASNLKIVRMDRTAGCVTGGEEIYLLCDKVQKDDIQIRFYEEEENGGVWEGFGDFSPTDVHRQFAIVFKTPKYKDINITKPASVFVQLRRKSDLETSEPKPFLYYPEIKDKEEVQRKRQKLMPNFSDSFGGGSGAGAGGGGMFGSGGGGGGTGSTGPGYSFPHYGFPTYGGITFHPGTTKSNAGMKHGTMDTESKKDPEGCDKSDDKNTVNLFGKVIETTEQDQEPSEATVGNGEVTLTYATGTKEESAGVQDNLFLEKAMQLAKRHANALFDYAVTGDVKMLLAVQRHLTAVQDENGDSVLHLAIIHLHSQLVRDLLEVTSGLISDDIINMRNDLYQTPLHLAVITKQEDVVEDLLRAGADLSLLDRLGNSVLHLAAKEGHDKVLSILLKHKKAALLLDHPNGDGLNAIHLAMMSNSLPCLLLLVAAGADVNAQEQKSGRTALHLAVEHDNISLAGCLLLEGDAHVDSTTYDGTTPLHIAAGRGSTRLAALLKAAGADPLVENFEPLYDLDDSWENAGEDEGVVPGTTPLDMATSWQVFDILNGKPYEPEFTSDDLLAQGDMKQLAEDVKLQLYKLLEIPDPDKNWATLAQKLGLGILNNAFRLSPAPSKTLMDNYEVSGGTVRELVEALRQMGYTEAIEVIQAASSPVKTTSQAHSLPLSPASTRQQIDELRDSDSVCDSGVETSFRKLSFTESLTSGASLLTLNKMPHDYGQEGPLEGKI

CN[C@H]1CC[C@@H](c2ccc(Cl)c(Cl)c2)c2ccc(S(N)(=O)=O)cc21
inactive: [1] | [6] | [8] | [10] | [15] | [16] | [18]
active: [2] 10.9 µM | [3] 94.5 µM | [4] 15.8 µM | [5] 11.9 µM | [7] 66.4 µM | [9] 84.1 µM | [11] 81.4 µM | [12] 84.5 µM | [13] 22.4 µM | [14] 83 µM | [17] 50 µM

Cc1cc(NC(=O)C(=O)O)cc(C)c1Oc1ccc(O)c2c1CCC2
active: [2] 0.0224 µM | [13] 9.92 µM | [14] 0.00353 µM | [18] 50 µM
not listed: [8] | [11]
inactive: all other assays above

COc1cc(C=O)ccc1O
not listed: [2] | [19]
inactive: all other assays above

CNC(=O)[C@H]1O[C@@H](n2cnc3c(NCc4cc(Cl)ccc4OCc4cc(C)no4)ncnc32)[C@H](O)[C@@H]1N
not listed: [8] | [19] | [20]
inactive: all other assays above

CC(=O)C(C)=CC1C(C)=CCCC1(C)C (stereo unspecified)
not listed: [8] | [11] | [19]
inactive: all other assays above

CCNc1cccc(C)c1
not listed: [8] | [19] | [20]
inactive: all other assays above

CCCCCCCCCCCC(=O)OC
not listed: [8] | [19]
inactive: all other assays above

Oc1ccc2ccccc2c1N=Nc1ccccc1
inactive: [1] | [3] | [7] | [9] | [11] | [12] | [19] | [15] | [16]
active: [4] 11.8 µM | [5] 1.7 µM | [6] 9.92 µM | [8] 6.08 µM | [10] 19 µM | [13] 10.5 µM | [14] 4.28 µM | [20] 1.5 µM | [17] 16.2 µM | [18] 11.4 µM

COCCOCCOC
active: [3] 0.582 µM | [4] 0.983 µM | [5] 1.21 µM | [11] 2.8 µM | [12] 9.92 µM | [19] 0.243 µM | [15] 0.315 µM | [16] 10.9 µM
not listed: [8] | [20]
inactive: all other assays above

Cc1cccc(Nc2cc(Cl)nc(SCC(=O)O)n2)c1C
not listed: [2] | [14] | [20]
inactive: all other assays above

CC(=O)Oc1ccccc1C(=O)O
not listed: [2] | [20]
inactive: all other assays above

OC[C@@H](O)[C@@H](O)[C@H](O)[C@H](O)CO
not listed: [2] | [19]
inactive: all other assays above

C[Si]1(C)O[Si](C)(C)O[Si](C)(C)O[Si](C)(C)O1
not listed: [8] | [19] | [20]
inactive: all other assays above

FC(F)(F)C(F)(F)C(F)(F)C(F)(F)C(F)(F)C(F)(F)CCI
not listed: [8] | [11] | [20]
inactive: all other assays above

CCCCN(CCCC)CCCC
not listed: [8]
inactive: all other assays above
